PubChem BioAssay (NCI)
About 83,000 compounds went through this panel and 20% of them were active in at least one assay; those are over-represented in the sample as a whole.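 Negative percent growth values reflect cell death: -40 means 40% of the cells present at the start died, and -100 means all died.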 Values without a mark were called inactive. Calls of active or inactive are those of the source. How the source made its calls: active means growth percent below 10; inactive means the rest.

Tested on: CAKI-1 renal
Assay: NCI-60 one-dose screen, 48 h (100 = growth as untreated, 0 = no growth, -100 = all killed)
Conditions: 10 µM unless noted

| SMILES | growth |
| --- | --- |
| C=CCSc1nc2ccccc2cc1/C=N/O | 75.1% |
| COc1cc2ncn3c(=O)c4c5c(sc4nc3c2cc1OC)CCCC5 | 92.5% |
| CCn1c(C)nc2cc(C(N)=O)ccc21 | 143% |
| O=C(CCCCCCN1CC(=O)N2[C@@H](c3ccccc3Cl)c3[nH]c4ccccc4c3C[C@H]2C1=O)NO | 71.4% |
| Cc1nn(-c2ccccc2)c2nc3c(c(-c4ccc(Cl)cc4)c12)CNC1(CCSCC1)N3 | 95.4% |
| CCCCCc1nc2c(c3c1CCCC3)CCCC2 | 60.9% |
| CCCCN(CCCC)CC(C)(C)C(O)c1ccc(OC)c2ccccc12 (stereo unspecified) | 23.1% |
| COc1ccc(/C=C/c2c(C(=O)/C=C/c3ccc(F)cc3)c(C)nc3ccccc23)cc1 | 54.6% |
| O=C1CCC2=C3C4CCCCC4C(=O)C4CCCC(OC2C1)C34 (stereo unspecified) | -27.2% (active) |
| O=C(/C=C/c1cccc(O)c1)c1cccc(-n2cc(-c3ccc4ccccc4c3)[nH]c2=O)c1 | -1.58% (active) |
| OC(COc1ccccc1Cl)COc1ccccc1Cl | 106% |
| C[C@]12CC[C@@H]3c4cc(OC(F)F)c(O)cc4CC[C@H]3[C@@H]1CC[C@@H]2OS(N)(=O)=O | 34.5% |
| NC[C@H](O)c1ccc(O)c(O)c1 | 109% |
| O=C(NCCCNc1cc(-c2cn(-c3ccccc3)nc2-c2cccc(O)c2)ccn1)c1ccc(F)cc1 | 12.4% |
| Cc1c(C(=O)NC(Cc2ccccc2)C(O)C(=O)NCc2ccc(F)cc2)[nH]c2ccccc2c1=O (stereo unspecified) | 102% |
| O=Cc1ccc(O)c2ncccc12 | 48.6% |
| CCc1ccccc1-n1c(-c2ccc(Cl)cc2)cc(-c2ccc(Cl)cc2)c(C#N)c1=O | 90.2% |
| O=C(NCCCNc1cc(-c2cn(-c3ccccc3)nc2-c2cccc(O)c2)ccn1)c1cccc(O)c1 | 98.4% |
| O=C(NCCCNc1cc(-c2cn(-c3ccccc3)nc2-c2cccc(O)c2)ccn1)c1ccccc1 | 37.3% |

| SMILES | growth |
| --- | --- |
| C[C@H]1[C@H]2[C@H]3CC[C@@H]4[C@@]5(C)C/C(=C/c6cccnc6)C(=O)C(C)(C)[C@@H]5CC[C@@]4(C)[C@]3(C)CC[C@]23CO[C@]1(C)[C@@H](C(=O)/C=C\c1cccnc1)C3 | 9.32% (active) |
| O=C(Nc1cccc(Oc2nnc(Cl)c3ccccc23)c1)Nc1ccc(Cl)c(C(F)(F)F)c1 | 11.7% |
| Nc1cc2c3c(cccc3c1)C(=O)N(CCN1CCCC1)C2=O | 7.81% (active) |
| COc1cccc(-c2nn(-c3ccccc3)cc2-c2ccnc(NCCNC(=O)Nc3ccccc3)c2)c1 | 64.9% |
| Fc1ccc(CNc2c3ccccc3nc3ccccc23)cc1F | 25.3% |
| COc1cccc(-c2nn(-c3ccccc3)cc2-c2ccnc(NCCNC(=O)Nc3ccc(Cl)c(Cl)c3)c2)c1 | 24.5% |
| c1coc(-c2c3ccc(=[N+]4CCCCC4)cc-3oc3cc(N4CCCCC4)ccc23)c1 | -82.9% (active) |
| O=[N+]([O-])c1ccc(OCCO)cc1 | 93.1% |
| O=C(Nc1cccc(Cl)c1)c1cc(N=Nc2ccc([N+](=O)[O-])cc2Cl)ccc1O | 100% |
| CC(C)(C)OC(=O)Nc1ccc2c(c1)C(NC(=O)Nc1cccc(C#N)c1)CC(C)(C)O2 (stereo unspecified) | 39.2% |
| c1ccc(-c2nc([P+](c3ccccc3)(c3ccccc3)c3ccccc3)c(N3CCOCC3)o2)cc1 | 50.9% |
| Cc1ccc(Cl)c(NS(=O)(=O)c2ccc(-c3cnc(C4CC4)o3)cc2)c1 | 36.6% |
| COc1ccc(-c2nc3c(c(=O)n2C(C)=O)C(c2ccc(Cl)cc2)c2sc4c(Cl)cccc4c2O3)cc1 (stereo unspecified) | -6.4% (active) |
| NC(=O)c1ccc[n+](Cc2ccc(Cl)cc2Cl)c1 | 107% |
| COc1cc(-c2nn(-c3ccccc3)cc2-c2ccnc(NCCNS(=O)(=O)c3ccc(Cl)cc3)n2)ccc1Cl | 28.9% |
| COc1cccc(-c2nn(-c3ccccc3)cc2-c2ccnc(NCCNC(=O)Nc3cccc(C(F)(F)F)c3)c2)c1 | 25.7% |
| Nc1n[nH]c(-c2cc(Cl)ccc2O)c1-c1ccccc1 | 79.7% |
| C[n+]1cc2cc(C(N)=O)[nH]c3c(=N)c(Cl)c(N)c1c23 | 79.9% |
| CN(C)CC1C(=O)O[C@H]2[C@H]1CC/C(COC(=O)c1cc3ccccc3[nH]1)=C\CC[C@@]1(C)O[C@@H]21 (stereo partly specified) | -14.4% (active) |

Tested on: A498 renal
Assay: as above
Conditions: 10 µM unless noted

| SMILES | growth |
| --- | --- |
| C=CCSc1nc2ccccc2cc1/C=N/O | 98% |
| COc1cc2ncn3c(=O)c4c5c(sc4nc3c2cc1OC)CCCC5 | 112% |
| CCn1c(C)nc2cc(C(N)=O)ccc21 | 107% |
| O=C(CCCCCCN1CC(=O)N2[C@@H](c3ccccc3Cl)c3[nH]c4ccccc4c3C[C@H]2C1=O)NO | 73.5% |
| Cc1nn(-c2ccccc2)c2nc3c(c(-c4ccc(Cl)cc4)c12)CNC1(CCSCC1)N3 | 89.1% |
| CCCCCc1nc2c(c3c1CCCC3)CCCC2 | 84.3% |
| CCCCN(CCCC)CC(C)(C)C(O)c1ccc(OC)c2ccccc12 (stereo unspecified) | 59.3% |
| COc1ccc(/C=C/c2c(C(=O)/C=C/c3ccc(F)cc3)c(C)nc3ccccc23)cc1 | 77.2% |
| O=C1CCC2=C3C4CCCCC4C(=O)C4CCCC(OC2C1)C34 (stereo unspecified) | 104% |
| O=C(/C=C/c1cccc(O)c1)c1cccc(-n2cc(-c3ccc4ccccc4c3)[nH]c2=O)c1 | 91.9% |
| OC(COc1ccccc1Cl)COc1ccccc1Cl | 85.2% |
| C[C@]12CC[C@@H]3c4cc(OC(F)F)c(O)cc4CC[C@H]3[C@@H]1CC[C@@H]2OS(N)(=O)=O | -7.08% (active) |
| NC[C@H](O)c1ccc(O)c(O)c1 | 112% |
| O=C(NCCCNc1cc(-c2cn(-c3ccccc3)nc2-c2cccc(O)c2)ccn1)c1ccc(F)cc1 | 29% |
| Cc1c(C(=O)NC(Cc2ccccc2)C(O)C(=O)NCc2ccc(F)cc2)[nH]c2ccccc2c1=O (stereo unspecified) | 107% |
| O=Cc1ccc(O)c2ncccc12 | 106% |
| CCc1ccccc1-n1c(-c2ccc(Cl)cc2)cc(-c2ccc(Cl)cc2)c(C#N)c1=O | 94.9% |
| O=C(NCCCNc1cc(-c2cn(-c3ccccc3)nc2-c2cccc(O)c2)ccn1)c1cccc(O)c1 | 102% |
| O=C(NCCCNc1cc(-c2cn(-c3ccccc3)nc2-c2cccc(O)c2)ccn1)c1ccccc1 | 31.1% |

| SMILES | growth |
| --- | --- |
| C[C@H]1[C@H]2[C@H]3CC[C@@H]4[C@@]5(C)C/C(=C/c6cccnc6)C(=O)C(C)(C)[C@@H]5CC[C@@]4(C)[C@]3(C)CC[C@]23CO[C@]1(C)[C@@H](C(=O)/C=C\c1cccnc1)C3 | -59.1% (active) |
| O=C(Nc1cccc(Oc2nnc(Cl)c3ccccc23)c1)Nc1ccc(Cl)c(C(F)(F)F)c1 | -82.7% (active) |
| Nc1cc2c3c(cccc3c1)C(=O)N(CCN1CCCC1)C2=O | 0.673% (active) |
| COc1cccc(-c2nn(-c3ccccc3)cc2-c2ccnc(NCCNC(=O)Nc3ccccc3)c2)c1 | 43.8% |
| Fc1ccc(CNc2c3ccccc3nc3ccccc23)cc1F | 9.78% (active) |
| COc1cccc(-c2nn(-c3ccccc3)cc2-c2ccnc(NCCNC(=O)Nc3ccc(Cl)c(Cl)c3)c2)c1 | -9.43% (active) |
| c1coc(-c2c3ccc(=[N+]4CCCCC4)cc-3oc3cc(N4CCCCC4)ccc23)c1 | -66.3% (active) |
| O=[N+]([O-])c1ccc(OCCO)cc1 | 90.6% |
| O=C(Nc1cccc(Cl)c1)c1cc(N=Nc2ccc([N+](=O)[O-])cc2Cl)ccc1O | 69.5% |
| CC(C)(C)OC(=O)Nc1ccc2c(c1)C(NC(=O)Nc1cccc(C#N)c1)CC(C)(C)O2 (stereo unspecified) | 57.5% |
| c1ccc(-c2nc([P+](c3ccccc3)(c3ccccc3)c3ccccc3)c(N3CCOCC3)o2)cc1 | 11.7% |
| Cc1ccc(Cl)c(NS(=O)(=O)c2ccc(-c3cnc(C4CC4)o3)cc2)c1 | -5.72% (active) |
| COc1ccc(-c2nc3c(c(=O)n2C(C)=O)C(c2ccc(Cl)cc2)c2sc4c(Cl)cccc4c2O3)cc1 (stereo unspecified) | -2.79% (active) |
| NC(=O)c1ccc[n+](Cc2ccc(Cl)cc2Cl)c1 | 99.8% |
| COc1cc(-c2nn(-c3ccccc3)cc2-c2ccnc(NCCNS(=O)(=O)c3ccc(Cl)cc3)n2)ccc1Cl | 32% |
| COc1cccc(-c2nn(-c3ccccc3)cc2-c2ccnc(NCCNC(=O)Nc3cccc(C(F)(F)F)c3)c2)c1 | 39.7% |
| Nc1n[nH]c(-c2cc(Cl)ccc2O)c1-c1ccccc1 | 101% |
| C[n+]1cc2cc(C(N)=O)[nH]c3c(=N)c(Cl)c(N)c1c23 | 71.9% |
| CN(C)CC1C(=O)O[C@H]2[C@H]1CC/C(COC(=O)c1cc3ccccc3[nH]1)=C\CC[C@@]1(C)O[C@@H]21 (stereo partly specified) | 5.21% (active) |
